In PubChem BioAssay (NCI) one finds growth data, which are given here for 15 molecules.

Molecules are shown by their SMILES. Compounds without any hit were thinned out: in the full panel of roughly 83,000, 20% have a hit.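 Note: values are percent growth. 100 is the growth of untreated cells, values between 100 and 0 indicate rising inhibition; between -100 and 0 indicates cell death.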 Unmarked numbers belong to inactive results. The source made the active and inactive calls. Rule for the calls: active = growth percent below 10; inactive = the rest.

Some test systems named below: RPMI-8226 leukemia; OVCAR-8 ovarian; OVCAR-5 ovarian; OVCAR-4 ovarian; SK-OV-3 ovarian; IGROV1 ovarian; OVCAR-3 ovarian; HS 578T breast; NCI/ADR-RES ovarian; T-47D breast.
Holding throughout (test): NCI-60 one-dose screen, 48 h (100 = growth as untreated, 0 = no growth, -100 = all killed)
Holding throughout (conditions): 10 µM

For the molecule `CN1c2ccccc2[C@]2(Cc3ccccc3)Cc3ccccc3N[C@H]12`, the growth in the experiment on RPMI-8226 leukemia is 98.9%; in the experiment on OVCAR-8 ovarian, 106%; in the experiment with OVCAR-5 ovarian it was 93.8%; in the experiment with OVCAR-4 ovarian, 91%; with SK-OV-3 ovarian it was 122%; with IGROV1 ovarian it was 88.8%. Moreover, the growth is 120% in the experiment with OVCAR-3 ovarian, 110% in the experiment with HS 578T breast, 107% in the experiment on NCI/ADR-RES ovarian and 109% with T-47D breast.

With `CCN(CC)CCCOCCCNc1cc(OC)cc2cccnc12`, the growth was 80.3% in the experiment on RPMI-8226 leukemia; 92.1% in the experiment on OVCAR-8 ovarian; 102% in the experiment with OVCAR-5 ovarian; 26.6% in the experiment with OVCAR-4 ovarian; 97.3% in the experiment with SK-OV-3 ovarian; 75.2% with IGROV1 ovarian. Besides, the growth in the experiment on OVCAR-3 ovarian is 65.9%; in the experiment with HS 578T breast it was 100%; in the experiment on NCI/ADR-RES ovarian, 95.4%; with T-47D breast, 33.9%.

As to `O=C(O)CCCCSc1ncnc2nc[nH]c12`, the growth with RPMI-8226 leukemia is 108%; with OVCAR-8 ovarian, 98.3%; with OVCAR-5 ovarian it was 102%; with OVCAR-4 ovarian, 116%; in the experiment on SK-OV-3 ovarian, 92.9%; with IGROV1 ovarian, 97.5%. For the same molecule, the growth in the experiment with OVCAR-3 ovarian is 100%; with HS 578T breast it was 122%; in the experiment on NCI/ADR-RES ovarian, 107%; with T-47D breast it was 97.2%.

With `Nc1c(C(=O)Nc2cccc(Br)c2)sc2nc3c(cc12)C(O)CCC3` (stereo not given), the growth was 14.7% in the experiment on RPMI-8226 leukemia; 30.6% in the experiment on OVCAR-8 ovarian; 60.4% with OVCAR-5 ovarian; 65.8% with OVCAR-4 ovarian; 21.8% in the experiment on SK-OV-3 ovarian; 27.9% in the experiment with IGROV1 ovarian. Besides, the growth was -18.2% (active) with OVCAR-3 ovarian, 28.3% in the experiment on HS 578T breast, 24.5% in the experiment with NCI/ADR-RES ovarian and 47.4% with T-47D breast.

As for `O=C(Nc1ccncc1)C(=O)c1cn(S(=O)(=O)c2ccc(F)cc2)c2ccccc12`, the growth in the experiment on RPMI-8226 leukemia is 15.5%; in the experiment on OVCAR-8 ovarian, 30%; with OVCAR-5 ovarian it was 72.4%; with OVCAR-4 ovarian, 66.9%; in the experiment with SK-OV-3 ovarian it was 91.2%; in the experiment with IGROV1 ovarian it was 26.8%. Also, the growth in the experiment with OVCAR-3 ovarian was -21.9% (active); in the experiment with HS 578T breast it was 50.4%; with NCI/ADR-RES ovarian it was 2.06% (active); in the experiment on T-47D breast it was 52.5%.

For `O=S(=O)(Nc1ccccn1)c1ccc(N=Nc2ccc(O)c3ncccc23)cc1`, the growth in the experiment on RPMI-8226 leukemia was -15.1% (active); with OVCAR-8 ovarian, 1.26% (active); in the experiment on OVCAR-5 ovarian it was 22.4%; with OVCAR-4 ovarian it was 8.85% (active); in the experiment with SK-OV-3 ovarian it was -7.21% (active); in the experiment on IGROV1 ovarian, -1.59% (active). The growth was 14.4% in the experiment on OVCAR-3 ovarian, 13.5% in the experiment with HS 578T breast, 14.1% with NCI/ADR-RES ovarian and -6.2% (active) in the experiment with T-47D breast.

Take `Clc1ccccc1N=Cc1ccc2c(c1)OCO2`: the growth in the experiment with RPMI-8226 leukemia was 96.2%; in the experiment on OVCAR-8 ovarian, 103%; with OVCAR-5 ovarian it was 105%; in the experiment with OVCAR-4 ovarian, 104%; in the experiment on SK-OV-3 ovarian, 108%; with IGROV1 ovarian it was 111%. In addition, the growth with OVCAR-3 ovarian was 116%; in the experiment with HS 578T breast, 117%; in the experiment on NCI/ADR-RES ovarian, 106%; with T-47D breast, 109%.

For `COc1cc2cc3c(nc2cc1OC)CCN3Cc1ccc(NC(=O)c2ccc(Cl)c(C(F)(F)F)c2)cc1`, the growth in the experiment with RPMI-8226 leukemia was 91.2%; in the experiment with OVCAR-8 ovarian, 88.6%; with OVCAR-5 ovarian, 99.5%; in the experiment with OVCAR-4 ovarian, 80.4%; in the experiment with SK-OV-3 ovarian, 91.7%; in the experiment on IGROV1 ovarian, 78.5%. Moreover, the growth in the experiment with OVCAR-3 ovarian was 94.3%; with HS 578T breast it was 98.5%; in the experiment on NCI/ADR-RES ovarian, 99.4%; with T-47D breast, 64.2%.

Take `CSc1nc(=O)n(Cc2ccc(F)cc2)c(=O)n1Cc1ccc(C)cc1`: the growth with RPMI-8226 leukemia is 99.2%; in the experiment with OVCAR-8 ovarian, 97.6%; with OVCAR-5 ovarian, 102%; in the experiment with OVCAR-4 ovarian, 98.4%; in the experiment with SK-OV-3 ovarian it was 98.7%; in the experiment on IGROV1 ovarian it was 107%. The growth is 101% in the experiment with OVCAR-3 ovarian, 109% with HS 578T breast, 86.6% in the experiment on NCI/ADR-RES ovarian and 87% in the experiment with T-47D breast.

Regarding `COc1ccc2c(c1)C(=O)c1c-2c(=O)n(CCCN(C)C)c2cc(OC)c(OC)cc12`, the growth with RPMI-8226 leukemia is 66.6%; in the experiment with OVCAR-8 ovarian, 62.1%; with OVCAR-5 ovarian it was 130%; in the experiment with OVCAR-4 ovarian it was 74.4%; in the experiment with SK-OV-3 ovarian, 69.9%; in the experiment on IGROV1 ovarian, 67.2%. For the same molecule, the growth in the experiment on OVCAR-3 ovarian was 94.9%; in the experiment on HS 578T breast it was 119%; in the experiment on NCI/ADR-RES ovarian, 58.7%; with T-47D breast, 81.2%.

With `COc1ccc2c(c1)N(CCO)C1=C(C(=O)OC1)C2c1ccccc1` (stereo not given), the growth in the experiment with RPMI-8226 leukemia is 22%; with OVCAR-8 ovarian, 29.6%; with OVCAR-5 ovarian, 66.5%; with OVCAR-4 ovarian, 69.5%; with SK-OV-3 ovarian, 19.5%; in the experiment with IGROV1 ovarian, 43.3%. Moreover, the growth in the experiment with OVCAR-3 ovarian is -40.3% (active); in the experiment on HS 578T breast, -5.25% (active); in the experiment on NCI/ADR-RES ovarian, -2.83% (active); in the experiment on T-47D breast, 37.6%.

As for `CCN(CC)CCC(=O)Nc1cccc2c1C(=O)c1c(c(O)c3ccccc3c1O)C2=O`, the growth in the experiment on RPMI-8226 leukemia was 33.2%; with OVCAR-8 ovarian it was 45.3%; with OVCAR-5 ovarian it was 80.9%; in the experiment on OVCAR-4 ovarian it was 60.2%; in the experiment with SK-OV-3 ovarian, 63.6%; in the experiment on IGROV1 ovarian, 36.9%. Also, the growth is 64.8% in the experiment with OVCAR-3 ovarian, 76.6% in the experiment on HS 578T breast, 46.9% with NCI/ADR-RES ovarian and 41.2% with T-47D breast.

Consider `COc1ccc2c(c1)/C(=C\c1c[nH]c3ccc(OC)cc13)C(=O)N2`, for which the growth was 36.7% with RPMI-8226 leukemia; 59.7% in the experiment on OVCAR-8 ovarian; 64.8% in the experiment on OVCAR-5 ovarian; 57.6% in the experiment with OVCAR-4 ovarian; 52.8% in the experiment with SK-OV-3 ovarian; 41.7% in the experiment with IGROV1 ovarian. Moreover, the growth in the experiment on OVCAR-3 ovarian was 52.6%; in the experiment on HS 578T breast, 46.9%; with NCI/ADR-RES ovarian, 28.1%; in the experiment with T-47D breast it was 49.7%.

For `N#CCCN1C/C(=C/c2ccc(Cl)cc2)C(=O)/C(=C/c2ccc(Cl)cc2)C1`, the growth in the experiment on RPMI-8226 leukemia is -15.5% (active); in the experiment with OVCAR-8 ovarian it was -22% (active); in the experiment with OVCAR-5 ovarian, 4.05% (active); in the experiment on OVCAR-4 ovarian, 8.18% (active); with SK-OV-3 ovarian it was -10.2% (active); in the experiment on IGROV1 ovarian, -66.7% (active). Also, the growth is -48.6% (active) with OVCAR-3 ovarian, -9.16% (active) in the experiment with HS 578T breast, 11.1% in the experiment on NCI/ADR-RES ovarian and 8.7% (active) with T-47D breast.

For the molecule `COc1cc(-c2nc(Nc3nc4ccccc4s3)[nH]c(=O)c2C#N)cc(OC)c1O`, the growth in the experiment with RPMI-8226 leukemia is 89.9%; in the experiment with OVCAR-8 ovarian, 99%; in the experiment on OVCAR-5 ovarian, 109%; in the experiment with OVCAR-4 ovarian, 109%; in the experiment on SK-OV-3 ovarian, 108%; in the experiment on IGROV1 ovarian, 128%. The growth with OVCAR-3 ovarian was 104%; in the experiment with HS 578T breast, 107%; with NCI/ADR-RES ovarian, 111%; with T-47D breast it was 102%.
